From PubChem BioAssay
V-ATPase pHluor = alters yeast V-ATPase proton transport | 350,000 compounds, 0.37% hits | S. cerevisiae, pHLuorin cytosolic pH fluorescence | response, % at 10 µM; in the data active means response mostly above about 7.3%, no sharp cut-off; inactive means mostly below about 5.4%; further: actives read high
NSD2 HMT inh = NSD2 (human) methyltransferase inhibition; O96028; NSD2 peptide methylation, AlphaScreen, 120 min; inhibition, % at 12.5 µM; 310,000 compounds, 0.54% hits; AID 743445; in the data active means inhibition above about 50%
Efflux pump inh = antifungal efflux pump inhibition, Nile Red retention. S. cerevisiae Candida pump triplex. inhibition, % at 10 µM. 330,000 compounds, 0.44% hits. AID 485275;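 active means plate passing quality check with inhibition over a set limit, or well fluorescence over plate mean plus 4 SD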;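 further: Nile Red retained in pooled yeast measured as flow cytometry median fluorescence; 0% = buffer negative control and 100% = Enniatin B positive control; higher means more Nile Red kept so more efflux inhibition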
GC-B act = GC-B (human) receptor activation. P20594. HEK293-GC-B cells, CNP EC30, cGMP TR-FRET; 0% at EC30 CNP, 100% saturating CNP. AID 1920062. activation, % at 10 µM. 370,000 compounds, 0.11% hits;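 active means activation at 10 µM reaching about 35% in either raw or pattern-adjusted values, limit read from the data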
Rce1 inhib = blocks yeast Ras-converting enzyme; Q03530; yeast membranes, quenched prenylated peptide cleavage fluorescence; calls only; 290,000 compounds, 0.27% hits; AID 2563;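 active means fall in fluorescence gain of 50% or more versus controls, with final raw signal at or below 3038400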;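 further: plate controls were neutral control wells for no effect and wells lacking membranes for full effect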
Target sequence (Q03530 whole entry, looked up): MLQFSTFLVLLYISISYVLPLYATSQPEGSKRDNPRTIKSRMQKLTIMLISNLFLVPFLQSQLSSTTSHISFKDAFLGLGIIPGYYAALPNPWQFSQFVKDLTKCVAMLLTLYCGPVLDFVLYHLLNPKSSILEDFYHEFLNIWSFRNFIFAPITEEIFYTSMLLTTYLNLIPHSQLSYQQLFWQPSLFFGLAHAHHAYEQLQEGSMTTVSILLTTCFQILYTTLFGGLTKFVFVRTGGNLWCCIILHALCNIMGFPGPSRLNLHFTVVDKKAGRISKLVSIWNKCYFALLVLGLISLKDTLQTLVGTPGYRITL
NPR1 activator = GC-A (human) enzyme activation; P16066; HEK293 GC-A cells, cGMP TR-FRET, EC30 ANP; 0% at EC30 ANP, 100% saturating ANP; activation, % at 10 µM; 370,000 compounds, 0.14% hits; AID 1671463; in the data active means activation above about 40%
Yeast cmpd fluor = flagged as fluorescent in efflux inhibitor counter-screen. shares compounds with Efflux pump inh. S. cerevisiae AD/pABC3, compound fluorescence, flow cytometry. fluorescence ratio to DMSO, % at 10 µM. 1,700 compounds, 4% hits;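 active means fluorescence ratio to DMSO above its plate's cutoff, the plate mean ratio plus 5 SD, cut at about 210% in these data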;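 further: unstained yeast with no Nile Red so the signal is compound autofluorescence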
CaMdr1 efflux inh = blocks the Candida albicans Mdr1 efflux pump in yeast | S. cerevisiae AD/CaMDR1, Nile Red efflux, flow cytometry | inhibition, % at 10 µM | shares compounds with Efflux pump inh | 1,700 compounds, 1% hits; in the data active means inhibition above about 26%;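 further: 0% = DMSO vehicle and 100% = reference inhibitor; higher means more Nile Red retained so more efflux inhibition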
Cdr2 pump inh = blocks the Candida albicans Cdr2 efflux pump in yeast; 1,700 compounds, 4% hits; S. cerevisiae AD/CaCDR2, Nile Red retention, flow cytometry; shares compounds with Efflux pump inh; Nile Red retention ratio vs DMSO, % at 10 µM; in the data active means Nile Red retention ratio vs DMSO above about 190%;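 further: higher ratio means more blocking of Cdr2 efflux of the dye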
Cdr1 pump inh = inhibitors of Candida albicans Cdr1 efflux pump | AID 588522 | inhibition, % at 10 µM | shares compounds with Efflux pump inh | 1,700 compounds, 1% hits | S. cerevisiae AD/CaCDR1, Nile Red efflux, flow cytometry;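 active means inhibition above the screen-wide mean plus twice its standard deviation, cut at about 32% in these data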
Active calls of the source: *; i = inactive; . = no result given; + = active, no number. A selection: hits, their analogues and other compounds. The true share with any hit is near 1.6%.

SMILES	V-ATPase pHluor	NSD2 HMT inh	Efflux pump inh	GC-B act	Rce1 inhib	NPR1 activator	Yeast cmpd fluor	CaMdr1 efflux inh	Cdr2 pump inh	Cdr1 pump inh
CCOC(=O)[C@]12CCCC=C1N(CCCOC)C(=O)[C@@H]2CC(=O)NCc1cccs1	.	.	.	2	.	3	.	.	.	.
COC(=O)[C@]12C[C@H](CC(=O)N3CCCCC3)C(=O)N(Cc3ccccc3)C1=C[C@H](COCc1ccccc1)O[C@@H]2C	.	.	.	3	.	5	.	.	.	.
COC(=O)c1ccc(CN2CCC(Oc3ccc(C(=O)N4CCCCC4)cc3)CC2)cc1	-2	3	0	0	i	-1	.	.	.	.
CC(=O)c1ccc(OCC(C)C)c(CC(C(N)=O)C(N)=O)c1	-2	1	0	-5	i	2	.	.	.	.
N#Cc1cccc(NC(=O)OCCN2C(=O)CCC23CCC(c2ccccc2)CC3)c1 (stereo not given)	.	.	.	-7	.	-14	.	.	.	.
N#C/C(=C\c1ccc([N+](=O)[O-])o1)c1nc2ccccc2[nH]1	.	0	5.1*	34	.	31	+	4	478*	2
Cc1nc2ccccc2n1CCC(=O)O	3	35	0	3	i	-2	.	.	.	.
Cc1ccc2nc(/C(C#N)=C\c3ccc(N4CCOCC4)o3)[nH]c2c1	3	4	0.5*	3	i	9	128	0	131	0
CCn1ncc(/C=N\NC(=O)COc2cc(C)cc(C)c2)c1C	1	-1	13*	-4	i	1	102	0	104	0
CCOc1ccc(-n2c(SCC(=O)Nc3ccccc3-c3ccccc3)nnc2-c2cccs2)cc1	.	-2	.	1	.	-5	.	.	.	.
CCc1nnc(NC(=O)COc2ccc3ccccc3c2)s1	4	18	0	-5	.	2	114	0	106	0
Cc1cccc(Cn2cc(CN3CC(N(C)CCCOC(=O)c4cc(C)cc(C)c4)CS3(=O)=O)nn2)c1 (stereo not given)	.	.	.	0	.	-2	.	.	.	.
Cc1ccc(CSc2nnc(-c3n[nH]c4c3CCC4)n2N)cc1	.	5	.	-2	.	-4	.	.	.	.
Cc1ccccc1NC(=O)c1ccc(NC(=O)c2ccco2)cc1	4	7	0	-2	i	-1	113	0	98	0
CC(C)(C)NS(=O)(=O)c1ccc(NC(=O)c2cc(-c3ccccc3)nc3ccccc23)cc1	-9	-1	0	-4	i	-5	.	.	.	.
O=C1OC(c2ccco2)=N/C1=C\c1ccc(-c2cccc(C(F)(F)F)c2)o1	-3	.	1.2*	-6	i	0	93	0	112	0
CCn1cc(C(=O)O)c(=O)c2cnc(N3CCN(C(=S)NC(=O)c4ccccc4)CC3)nc21	-5	-37	0.8*	-2	i	-2	93	0	98	0
O=C(OCc1cnc(Cl)s1)c1ccccc1Cl	0	0	0	2	i	4	.	.	.	.
O=C(c1ccco1)N1CCC(Oc2cccnc2)CC1	.	.	.	-3	.	2	.	.	.	.
O=C(Nc1ccccc1C(=O)O)c1ccc(NC(=O)c2ccc(Br)o2)cc1	0	4	0	4	i	1	103	0	93	0
COc1cc(-c2nc3ccccn3c2/N=C/c2cccc(F)c2)ccc1O	-1	2	0	9	i	27	.	.	.	.
CCn1nnnc1SCC(=O)Nc1nc(C)c(C)s1	-3	.	0	0	+	1	.	.	.	.
COc1ccc(CN2C/C(=C/c3ccc(C)cc3)N3C(=O)C[C@@H](c4ccccc4)N=C23)c(OC)c1	.	.	.	-3	.	0	.	.	.	.
COc1ccccc1NC(=O)N1CCC(C(=O)c2ccc(F)cc2)CC1	-5	-2	7.5*	-3	i	1	103	0	101	0
COc1ccc(-c2csc(NC(=O)C3CSC4(C)CCC(=O)N34)n2)cc1OC (stereo not given)	-3	0	0	8	i	1	.	.	.	.
SMILES	V-ATPase pHluor	NSD2 HMT inh	Efflux pump inh	GC-B act	Rce1 inhib	NPR1 activator	Yeast cmpd fluor	CaMdr1 efflux inh	Cdr2 pump inh	Cdr1 pump inh
O=C(NCCO)[C@H](Cc1ccccc1)NC1(C(=O)NCCc2c[nH]c3ccccc23)CCCCC1	.	-1	.	-7	.	-1	.	.	.	.
O=C(Oc1coc(CSc2ncccn2)cc1=O)c1ccc([N+](=O)[O-])cc1	.	.	.	16	.	1	.	.	.	.
COc1ccc(CNC(=O)C(=O)NCC2OCCN2S(=O)(=O)c2ccc(OC)c(OC)c2)cc1 (stereo not given)	6	11	0	0	i	2	101	0	94	0
Cc1cc(C(=O)O)c(C)o1	.	.	.	0	.	0	.	.	.	.
COc1ccc(-c2ccc3c(c2)S(=O)(=O)c2cccc(C(=O)NC4CCCCC4)c2C3=O)cc1OC	-57	.	1.1*	.	.	.	85	0	121	0
Cn1cc(Br)c(C(=O)Nc2sc3c(c2C#N)CCC3)n1	1	20	0	-2	i	3	106	0	112	0
COC(=O)c1ccc(CN2CCC(Oc3cccc(C(=O)N4CCCC4)c3)CC2)cc1	-4	-1	5.3*	2	i	0	116	0	117	0
O=C(CSc1nc2ccccc2n1-c1ccccc1)Nc1ncc(Cl)cc1Cl	0	-3	0	0	i	-1	.	.	.	.
Cc1cccc(NC(=S)N(CCN(C)C)Cc2cccs2)c1	1	2	1.0*	-6	i	-3	89	0	96	0
O=C(c1ccncc1F)N1CCC(n2nnc3ncccc32)CC1	.	-3	.	1	.	4	.	.	.	.
N#Cc1cccc(NC(=O)O[C@@H]2CC[C@@]34CCCN3C(=O)CCC[C@H]4C2)c1	.	.	.	-8	.	-2	.	.	.	.
CCOc1ccccc1OCC(=O)Nc1nnc(COC)s1	-6	11	0	0	.	5	104	0	96	0
